Tests used:
Assay in all cases: log2 ratio of Biotin-Ahx-Ub-VS probe labelling (fragment/DMSO); higher = less target engagement (more negative = stronger competition), active = hit call of the paper (q ≤ 0.05, log2 ratio ≤ -1)
Conditions in all cases: compound concentration: 200 uM; treatment time: 3 h
[1] = target: T1, USP19 (UniProt O94966)
T1 sequence (whole entry): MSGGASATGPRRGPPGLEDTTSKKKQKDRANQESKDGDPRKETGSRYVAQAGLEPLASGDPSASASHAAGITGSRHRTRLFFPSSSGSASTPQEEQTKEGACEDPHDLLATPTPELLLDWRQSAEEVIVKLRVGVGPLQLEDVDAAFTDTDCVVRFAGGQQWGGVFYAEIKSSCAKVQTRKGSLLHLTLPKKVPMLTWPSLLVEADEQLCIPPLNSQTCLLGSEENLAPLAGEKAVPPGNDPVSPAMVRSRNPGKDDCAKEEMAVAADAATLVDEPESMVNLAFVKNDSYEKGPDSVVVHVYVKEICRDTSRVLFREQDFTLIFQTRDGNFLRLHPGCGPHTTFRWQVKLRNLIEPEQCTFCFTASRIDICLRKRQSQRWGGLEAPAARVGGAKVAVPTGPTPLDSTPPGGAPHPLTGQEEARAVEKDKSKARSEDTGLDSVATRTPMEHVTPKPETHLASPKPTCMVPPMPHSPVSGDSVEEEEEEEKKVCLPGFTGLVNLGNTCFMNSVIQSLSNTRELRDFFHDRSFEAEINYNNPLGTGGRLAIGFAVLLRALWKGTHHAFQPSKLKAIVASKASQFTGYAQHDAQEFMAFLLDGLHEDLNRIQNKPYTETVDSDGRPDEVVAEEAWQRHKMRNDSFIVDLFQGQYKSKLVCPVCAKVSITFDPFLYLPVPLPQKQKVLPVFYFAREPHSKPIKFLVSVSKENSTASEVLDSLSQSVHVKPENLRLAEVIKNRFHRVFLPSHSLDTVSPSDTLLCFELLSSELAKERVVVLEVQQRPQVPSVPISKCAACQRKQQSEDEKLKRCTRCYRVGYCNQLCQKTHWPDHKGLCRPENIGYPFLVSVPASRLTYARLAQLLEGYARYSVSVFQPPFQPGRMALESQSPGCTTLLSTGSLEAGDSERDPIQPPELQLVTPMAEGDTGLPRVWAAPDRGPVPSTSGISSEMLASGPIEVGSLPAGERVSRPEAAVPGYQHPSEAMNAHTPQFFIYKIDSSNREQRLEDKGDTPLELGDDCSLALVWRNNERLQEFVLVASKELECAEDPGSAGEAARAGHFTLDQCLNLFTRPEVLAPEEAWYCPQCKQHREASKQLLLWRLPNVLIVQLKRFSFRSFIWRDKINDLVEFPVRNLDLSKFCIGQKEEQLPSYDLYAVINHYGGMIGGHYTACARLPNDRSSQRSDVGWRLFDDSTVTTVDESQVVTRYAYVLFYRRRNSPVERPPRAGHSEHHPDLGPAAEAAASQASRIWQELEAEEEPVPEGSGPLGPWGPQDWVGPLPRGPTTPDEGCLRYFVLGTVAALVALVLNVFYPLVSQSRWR
Outline: (§1)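 Each value is an average log2 ratio of fragment to vehicle, tested by unpaired t-test. The underlying Spectronaut label-free quantities were global-median-normalised, and only proteins with ≥2 unique peptides were included. Triplicate HEK293T lysate samples (495 µg) were exposed to fragment at 200 µM or vehicle for 3 h, then to Biotin-Ahx-Ub-VS at 0.5 µM final for 1 h, before NeutrAvidin enrichment of labelled DUBs, LysC and trypsin digestion, and diaPASEF LC-MS/MS.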

[2] = target: T2, USP22 (UniProt Q9UPT9)
T2 sequence (whole entry): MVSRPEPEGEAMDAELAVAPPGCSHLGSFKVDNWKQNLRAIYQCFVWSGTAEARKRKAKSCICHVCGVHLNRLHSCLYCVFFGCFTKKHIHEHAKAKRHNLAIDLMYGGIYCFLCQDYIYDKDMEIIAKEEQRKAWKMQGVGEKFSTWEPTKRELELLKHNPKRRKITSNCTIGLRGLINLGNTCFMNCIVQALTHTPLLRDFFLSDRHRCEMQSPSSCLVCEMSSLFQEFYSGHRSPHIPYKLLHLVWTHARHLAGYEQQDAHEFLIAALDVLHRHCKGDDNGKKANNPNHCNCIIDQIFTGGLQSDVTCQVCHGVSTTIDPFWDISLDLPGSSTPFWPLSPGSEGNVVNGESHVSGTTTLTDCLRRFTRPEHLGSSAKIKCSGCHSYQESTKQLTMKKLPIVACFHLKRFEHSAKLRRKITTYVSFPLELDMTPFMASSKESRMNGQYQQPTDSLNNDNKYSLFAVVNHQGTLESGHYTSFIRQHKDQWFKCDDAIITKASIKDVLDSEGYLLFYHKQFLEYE
Outline: as §1

[3] = target: USP24 (UniProt Q9UPU5)
Outline: as §1

[4] = target: T3, USP25 (UniProt Q9UHP3)
T3 sequence (whole entry): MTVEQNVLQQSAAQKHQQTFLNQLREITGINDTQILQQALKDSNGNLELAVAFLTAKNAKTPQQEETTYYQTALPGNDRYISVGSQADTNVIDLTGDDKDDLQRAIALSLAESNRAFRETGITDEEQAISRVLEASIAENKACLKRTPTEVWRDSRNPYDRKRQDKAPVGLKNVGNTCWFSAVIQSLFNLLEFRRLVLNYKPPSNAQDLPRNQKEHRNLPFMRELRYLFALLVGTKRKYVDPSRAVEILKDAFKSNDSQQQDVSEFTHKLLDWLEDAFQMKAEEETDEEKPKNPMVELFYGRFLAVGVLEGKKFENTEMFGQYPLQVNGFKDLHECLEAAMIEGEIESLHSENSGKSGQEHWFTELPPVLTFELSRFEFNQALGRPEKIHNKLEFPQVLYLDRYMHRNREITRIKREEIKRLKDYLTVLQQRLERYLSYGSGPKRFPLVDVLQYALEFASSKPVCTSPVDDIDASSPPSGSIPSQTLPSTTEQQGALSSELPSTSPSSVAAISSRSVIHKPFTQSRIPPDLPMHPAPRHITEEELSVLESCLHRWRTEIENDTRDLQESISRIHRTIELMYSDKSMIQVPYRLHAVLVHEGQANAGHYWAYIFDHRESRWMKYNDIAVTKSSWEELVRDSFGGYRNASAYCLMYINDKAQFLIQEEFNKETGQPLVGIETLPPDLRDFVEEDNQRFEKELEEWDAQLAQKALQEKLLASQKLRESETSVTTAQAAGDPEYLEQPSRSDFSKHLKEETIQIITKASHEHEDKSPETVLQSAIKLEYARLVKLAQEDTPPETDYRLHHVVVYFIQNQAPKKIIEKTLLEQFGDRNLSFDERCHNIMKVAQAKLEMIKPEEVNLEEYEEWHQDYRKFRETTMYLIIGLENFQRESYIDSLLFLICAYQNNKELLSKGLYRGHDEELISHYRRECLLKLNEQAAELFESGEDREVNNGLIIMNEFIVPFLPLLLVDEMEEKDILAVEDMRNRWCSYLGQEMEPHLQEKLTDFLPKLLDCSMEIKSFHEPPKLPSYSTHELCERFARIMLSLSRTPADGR
Outline: as §1

[5] = target: T4, USP28 (UniProt Q96RU2)
T4 sequence (whole entry): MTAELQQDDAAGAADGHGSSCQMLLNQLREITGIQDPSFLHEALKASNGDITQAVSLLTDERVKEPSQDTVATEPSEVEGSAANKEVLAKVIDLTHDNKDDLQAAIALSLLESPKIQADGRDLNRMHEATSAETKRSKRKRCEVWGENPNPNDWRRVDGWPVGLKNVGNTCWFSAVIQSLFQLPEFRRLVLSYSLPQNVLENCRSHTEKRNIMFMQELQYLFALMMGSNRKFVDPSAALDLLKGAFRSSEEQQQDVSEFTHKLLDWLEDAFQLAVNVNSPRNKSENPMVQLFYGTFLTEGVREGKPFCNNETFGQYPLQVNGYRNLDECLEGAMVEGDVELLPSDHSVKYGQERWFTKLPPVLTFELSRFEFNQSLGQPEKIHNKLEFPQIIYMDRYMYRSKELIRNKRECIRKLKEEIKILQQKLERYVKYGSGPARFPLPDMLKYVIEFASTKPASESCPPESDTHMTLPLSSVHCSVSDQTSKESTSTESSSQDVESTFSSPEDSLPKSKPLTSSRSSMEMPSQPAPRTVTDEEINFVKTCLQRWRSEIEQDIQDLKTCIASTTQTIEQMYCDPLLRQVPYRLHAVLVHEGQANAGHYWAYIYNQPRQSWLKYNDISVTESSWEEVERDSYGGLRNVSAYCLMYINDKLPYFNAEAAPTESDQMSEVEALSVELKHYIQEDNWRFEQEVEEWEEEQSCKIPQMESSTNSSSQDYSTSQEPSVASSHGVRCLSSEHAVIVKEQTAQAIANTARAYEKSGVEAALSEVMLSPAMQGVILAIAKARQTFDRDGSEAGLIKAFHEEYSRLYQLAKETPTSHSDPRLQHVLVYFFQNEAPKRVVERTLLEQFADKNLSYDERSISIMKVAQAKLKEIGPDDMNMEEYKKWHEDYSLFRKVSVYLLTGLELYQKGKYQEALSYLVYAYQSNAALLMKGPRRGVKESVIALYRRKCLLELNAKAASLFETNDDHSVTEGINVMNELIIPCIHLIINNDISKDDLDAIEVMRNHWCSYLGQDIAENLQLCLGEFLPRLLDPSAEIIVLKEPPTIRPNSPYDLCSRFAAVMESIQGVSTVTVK
Outline: as §1

Measured: log2 ratio of Biotin-Ahx-Ub-VS probe labelling

USP24, sequence (Q9UPU5 whole entry): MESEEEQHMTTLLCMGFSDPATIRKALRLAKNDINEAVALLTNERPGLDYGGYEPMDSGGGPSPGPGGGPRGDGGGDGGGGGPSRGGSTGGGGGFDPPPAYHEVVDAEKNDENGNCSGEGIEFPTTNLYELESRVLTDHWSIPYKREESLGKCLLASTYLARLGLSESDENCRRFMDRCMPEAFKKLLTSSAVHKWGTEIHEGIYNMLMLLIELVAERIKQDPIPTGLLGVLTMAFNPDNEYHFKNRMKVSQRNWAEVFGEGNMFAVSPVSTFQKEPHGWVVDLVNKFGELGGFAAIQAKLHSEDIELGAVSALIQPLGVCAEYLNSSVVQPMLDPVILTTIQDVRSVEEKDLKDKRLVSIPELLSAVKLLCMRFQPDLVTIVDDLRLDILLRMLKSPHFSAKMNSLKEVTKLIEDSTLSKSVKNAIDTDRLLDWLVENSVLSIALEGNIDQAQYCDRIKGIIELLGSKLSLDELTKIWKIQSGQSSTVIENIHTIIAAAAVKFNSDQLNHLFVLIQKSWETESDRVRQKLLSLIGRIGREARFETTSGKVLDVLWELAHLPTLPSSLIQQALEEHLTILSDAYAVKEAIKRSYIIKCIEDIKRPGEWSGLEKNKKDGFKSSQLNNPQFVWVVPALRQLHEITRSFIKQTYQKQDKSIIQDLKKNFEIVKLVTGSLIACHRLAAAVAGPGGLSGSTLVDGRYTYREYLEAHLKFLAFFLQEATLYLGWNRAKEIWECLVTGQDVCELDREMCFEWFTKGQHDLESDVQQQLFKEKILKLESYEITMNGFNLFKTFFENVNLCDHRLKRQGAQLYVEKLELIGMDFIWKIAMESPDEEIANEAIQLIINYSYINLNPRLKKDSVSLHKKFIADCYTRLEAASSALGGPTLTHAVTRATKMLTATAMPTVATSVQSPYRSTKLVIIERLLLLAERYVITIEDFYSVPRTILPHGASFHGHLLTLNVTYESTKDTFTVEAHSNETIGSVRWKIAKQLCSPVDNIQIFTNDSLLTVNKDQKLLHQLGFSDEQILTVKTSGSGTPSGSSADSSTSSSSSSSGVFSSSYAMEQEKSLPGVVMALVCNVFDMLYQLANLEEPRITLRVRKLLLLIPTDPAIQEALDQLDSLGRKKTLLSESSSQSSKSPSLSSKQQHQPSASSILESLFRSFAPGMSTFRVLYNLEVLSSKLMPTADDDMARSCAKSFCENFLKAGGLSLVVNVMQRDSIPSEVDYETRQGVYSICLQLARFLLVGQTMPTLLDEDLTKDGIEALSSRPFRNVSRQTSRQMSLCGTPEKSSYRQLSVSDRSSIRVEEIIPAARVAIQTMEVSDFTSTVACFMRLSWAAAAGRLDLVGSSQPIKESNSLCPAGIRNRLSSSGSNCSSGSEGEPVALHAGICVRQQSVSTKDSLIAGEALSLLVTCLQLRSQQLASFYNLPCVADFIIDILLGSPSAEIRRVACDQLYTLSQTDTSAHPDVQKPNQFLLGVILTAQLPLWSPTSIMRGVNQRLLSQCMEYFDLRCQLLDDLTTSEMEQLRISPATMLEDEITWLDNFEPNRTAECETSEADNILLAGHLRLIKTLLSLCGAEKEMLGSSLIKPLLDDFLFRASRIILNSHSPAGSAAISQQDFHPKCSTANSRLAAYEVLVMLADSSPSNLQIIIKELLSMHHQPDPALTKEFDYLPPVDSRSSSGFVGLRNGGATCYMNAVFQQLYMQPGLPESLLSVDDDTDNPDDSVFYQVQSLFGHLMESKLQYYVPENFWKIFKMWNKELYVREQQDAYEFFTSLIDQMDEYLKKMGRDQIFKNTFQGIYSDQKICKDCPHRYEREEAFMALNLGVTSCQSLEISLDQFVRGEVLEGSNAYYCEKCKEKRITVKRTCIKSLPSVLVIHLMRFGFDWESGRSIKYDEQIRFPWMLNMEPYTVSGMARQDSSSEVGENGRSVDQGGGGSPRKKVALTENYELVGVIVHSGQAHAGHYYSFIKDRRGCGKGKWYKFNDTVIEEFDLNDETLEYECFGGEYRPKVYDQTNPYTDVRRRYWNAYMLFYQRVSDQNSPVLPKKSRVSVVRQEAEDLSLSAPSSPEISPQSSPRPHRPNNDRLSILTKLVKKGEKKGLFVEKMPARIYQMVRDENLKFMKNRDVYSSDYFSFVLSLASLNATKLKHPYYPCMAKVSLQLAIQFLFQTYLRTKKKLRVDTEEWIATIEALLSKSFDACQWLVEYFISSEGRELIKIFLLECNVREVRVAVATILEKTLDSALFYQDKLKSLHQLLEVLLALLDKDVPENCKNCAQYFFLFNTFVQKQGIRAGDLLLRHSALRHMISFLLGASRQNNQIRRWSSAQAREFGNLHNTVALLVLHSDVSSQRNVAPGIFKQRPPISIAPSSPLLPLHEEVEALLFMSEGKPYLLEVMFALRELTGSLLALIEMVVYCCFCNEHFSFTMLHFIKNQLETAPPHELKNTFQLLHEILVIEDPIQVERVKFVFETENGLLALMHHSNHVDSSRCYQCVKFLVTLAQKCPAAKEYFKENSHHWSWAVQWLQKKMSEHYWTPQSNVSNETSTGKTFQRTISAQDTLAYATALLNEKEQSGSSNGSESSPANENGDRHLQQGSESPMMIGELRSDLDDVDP

Cc1ccc(CNC(=O)CCl)nc1C.Cl
inactive: [1] -0.0635 | [2] 0.00229 | [3] -0.467 | [4] -0.436 | [5] -0.456

Source: the supplement of paper PMC11732987, “Enantioselective OTUD7B fragment discovery through chemoproteomics screening and high-throughput optimisation” (Communications Chemistry, 2025)
